PubChem BioAssay (NCI)
Compounds without any hit were thinned out: in the full panel of roughly 83,000, 20% have a hit.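 The endpoint reported here, percent growth, reads 100 for growth as untreated, 0 for no net growth and -100 for all cells dead.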 A number with no mark means an inactive call. The source made the active and inactive calls. Rule for the calls: active = growth percent below 10; inactive = the rest.

Experiments:
Assay in all cases: NCI-60 one-dose screen, 48 h (100 = growth as untreated, 0 = no growth, -100 = all killed)
Details in all cases: 10 µM unless noted
SR leukemia = tested on: SR leukemia
OVCAR-8 ovarian = tested on: OVCAR-8 ovarian
OVCAR-5 ovarian = tested on: OVCAR-5 ovarian
OVCAR-4 ovarian = tested on: OVCAR-4 ovarian
SK-OV-3 ovarian = tested on: SK-OV-3 ovarian
OVCAR-3 ovarian = tested on: OVCAR-3 ovarian
HS 578T breast = tested on: HS 578T breast
NCI/ADR-RES ovarian = tested on: NCI/ADR-RES ovarian
T-47D breast = tested on: T-47D breast
BT-549 breast = tested on: BT-549 breast
MDA-MB-435 melanoma = tested on: MDA-MB-435 melanoma
SW-620 colon = tested on: SW-620 colon
MCF7 breast = tested on: MCF7 breast
HCT-116 colon = tested on: HCT-116 colon
HCC-2998 colon = tested on: HCC-2998 colon
KM12 colon = tested on: KM12 colon
RPMI-8226 leukemia = tested on: RPMI-8226 leukemia
IGROV1 ovarian = tested on: IGROV1 ovarian

SMILES	growth (SR leukemia)	growth (OVCAR-8 ovarian)	growth (OVCAR-5 ovarian)	growth (OVCAR-4 ovarian)	growth (SK-OV-3 ovarian)	growth (OVCAR-3 ovarian)	growth (HS 578T breast)	growth (NCI/ADR-RES ovarian)	growth (T-47D breast)	growth (BT-549 breast)	growth (MDA-MB-435 melanoma)	growth (SW-620 colon)	growth (MCF7 breast)	growth (HCT-116 colon)	growth (HCC-2998 colon)	growth (KM12 colon)	growth (RPMI-8226 leukemia)	growth (IGROV1 ovarian) [%]
NC(CSC(c1ccccc1)(c1ccccc1)c1ccc(Cl)cc1)C(=O)O (stereo not drawn)	-24.5% (active)	-15.9% (active)	12.2%	63.2%	17.2%	-41.4% (active)	-36.2% (active)	-20.5% (active)	23.7%	27.1%	-40.2% (active)	19.2%	8.48% (active)	4.19% (active)	-36.3% (active)	1.65% (active)	–	–
Cc1nn(-c2ccc(F)cc2)c2ncnc(Oc3ccc(NC(=O)Nc4ccc(Cl)c(C(F)(F)F)c4)cc3)c12	–	96.5%	99.3%	110%	92.6%	114%	91%	98.5%	94.6%	111%	104%	100%	96.2%	102%	99.2%	108%	98.7%	102
N#CCCN=Nc1c(O)[nH]c2ccc(F)cc12	–	107%	97.7%	90.4%	100%	103%	97.9%	98.7%	96.4%	108%	96.6%	98.3%	93.9%	95.1%	97.9%	101%	109%	101
CN(C)S(=O)(=O)c1ccc(S(=O)(=O)Nc2cccc(Cl)c2N2CCCCC2)cc1	–	92%	89.4%	68.2%	98.3%	90.6%	91.8%	76.6%	67.4%	88.4%	92.3%	97.1%	84.1%	61.6%	94.5%	94.5%	48%	82.5
N#Cc1c(-c2ccc(Cl)cc2)nc(N/N=C/c2cccc(Br)c2)nc1N1CCOCC1	–	101%	82%	95.6%	109%	94.8%	82.1%	90.6%	67.5%	101%	104%	31.5%	72.5%	61.5%	96.1%	94.9%	56%	83.6
COc1cc(/C=C/C(=O)c2c(C)oc3nc[nH]c(=O)c23)cc(OC)c1OC	–	79.5%	96.5%	74.9%	98.7%	77.8%	84.3%	82.1%	58.9%	72.6%	74.4%	77.5%	47.9%	61.3%	112%	96.9%	61.9%	75.4
COc1cc2nc(N3CCCC3)nc(NCc3ccccc3)c2cc1OC	–	78.9%	80.4%	57.2%	96%	68.1%	73.7%	72.4%	7.79% (active)	70.5%	6.99% (active)	55.9%	29.4%	28.2%	55.4%	96.3%	12.7%	90.4
Nc1ccc(-c2cc3c(NCc4ccccc4)ncnc3s2)cc1	–	94%	77%	60.6%	102%	80%	86.5%	80.7%	52.4%	78.2%	93.7%	105%	72.5%	95.6%	92.6%	88.6%	62.6%	49.9
COc1cccc(-c2nc3sccn3c2-c2ccnc(NCCCNS(=O)(=O)c3cccc(Cl)c3)c2)c1	–	26.3%	78.9%	32.6%	67.7%	58%	69.2%	13.4%	-4.56% (active)	20.2%	37.4%	67.5%	44.4%	34%	81.6%	64.8%	-9.68% (active)	50.7
COc1cc2nc(N3CCCC3)nc(Nc3ccccc3)c2cc1OC	–	-30.1% (active)	-40.5% (active)	25.1%	48.5%	-70.4% (active)	-24.2% (active)	18.4%	-49.1% (active)	-70.9% (active)	-61.4% (active)	-20.4% (active)	-71.6% (active)	-79.4% (active)	-51.2% (active)	33%	-19.8% (active)	23.3
N#Cc1c(N)n(CCNC(=O)c2ccccc2)c2nc3ccccc3nc12	–	102%	79%	114%	120%	81.9%	179%	87.7%	95.4%	140%	95.9%	123%	109%	102%	97.4%	114%	179%	76.3
C=C(C)[C@@H]1CC[C@]2(C(=O)OC)CC[C@]3(C)[C@H](CC[C@@H]4[C@@]5(C)C/C(=C/c6ccc(OC)cc6)C(=O)C(C)(C)[C@@H]5CC[C@]43C)[C@@H]12	–	102%	93.4%	85.8%	102%	86.7%	94.9%	93.2%	101%	96.6%	72.1%	62.5%	49.1%	41.8%	92.4%	94.3%	54.8%	100
COc1ccc(CCNc2nc(SC)nc(-c3cccc([N+](=O)[O-])c3)c2C#N)cc1OC	–	61.6%	87.5%	5.9% (active)	72.7%	102%	68.3%	68.4%	79.3%	42.2%	87.7%	92.9%	86.8%	82%	93.6%	99.1%	82.6%	95.4
O=C(/C=C/c1cccc([N+](=O)[O-])c1)c1ccc(O)c(CN2CCN(c3cc4c(cc3F)c(=O)c(C(=O)O)cn4C3CC3)CC2)c1	–	27.4%	12.4%	37.4%	72.9%	7.92% (active)	51.9%	10.7%	10.9%	6.04% (active)	11.2%	-43% (active)	1.85% (active)	-59.5% (active)	35.5%	-12.2% (active)	-25.6% (active)	28.8
C=CCSSc1ncnc2c1ncn2C1OC(CO)C(O)C1O (stereo not drawn)	–	20.1%	45.3%	33.8%	7.46% (active)	29.1%	47.9%	28.4%	24.3%	54.8%	22.5%	53.8%	4.74% (active)	22.4%	35.1%	37.1%	-8.17% (active)	34.9
COc1ccc(-c2nc3ccc(-c4nc5ccc(N6CCN(c7ccc(F)cc7)CC6)cc5[nH]4)cc3[nH]2)cc1OC	–	62.6%	96.1%	80.5%	80.6%	90.4%	74.8%	81.3%	43.8%	76.3%	90.1%	46.5%	9.99% (active)	11.2%	95.1%	95%	4.42% (active)	72.8
CC(C)(O)c1cn(CCCCN2C(=O)C(=O)c3ccccc32)nn1	–	102%	96.4%	96.5%	95.7%	109%	99.6%	99.9%	99.5%	110%	101%	99.6%	93.9%	101%	103%	101%	95.9%	102
